# Experimental data as given in PubChem BioAssay.
# Records with an inconclusive call do not appear. Active and inactive are the calls of the source.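 The calls were made as follows, unless noted: active = normalized viability below 100% at a tested concentration; inactive = the rest.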
# Key:
# [1] = viability loss in pontine glioma line – cell-based, SU-DIPG-XVII, MIPE5.0, CellTiter-Glo, qHTS, dose response (AID 1347060; cut-off not given, nearly all actives have AC50 up to about 26 µM;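 also: cells exposed to compound for 48 hours before viability readout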); details: CellTiter-Glo ATP luminescence
# [2] = viability loss in pontine glioma line – cell-based, SU-DIPG-XXV, MIPE5.0, CellTiter-Glo, qHTS, dose response (AID 1347065; cut-off not given, nearly all actives have AC50 up to about 26 µM;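 also: cells exposed to compound for 48 hours before ATP readout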); details: CellTiter-Glo ATP luminescence
# [3] = JHH-DIPG-1 glioma cell viability, MIPE5.0 library, CellTiter-Glo luminescence, qHTS (AID 1347067; cut-off not given, nearly all actives have AC50 up to about 26 µM;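 also: cells exposed to compound for 48 hours before readout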); details: JHH-DIPG-1 glioma viability, CellTiter-Glo ATP luminescence
# [4] = growth inhibition, single agent or in combination, cell-based, chromothripsis tumors, cisplatin or BGB combos (AID 1671449; in the data active = inhibition above about 80%;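 also: cells exposed for 96 hours; 0% = vehicle DMSO and 100% = killing by high DMSO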); details: LFS_MB_P medulloblastoma cells
# [5] = growth inhibition, single agent and combos, cell-based, chromothripsis tumors, cisplatin or BGB combos (AID 1671450; in the data active = inhibition above about 80%;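 also: cells exposed to compound for four days; 0% = vehicle DMSO and 100% = cell killing by high DMSO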); details: HDN33 neuroblastoma cells, stronger effect = higher value
# [6] = growth inhibition, single agents and combos, ICB984, cell-based, cisplatin or BGB combos, synergistic combos for chromothripsis tumors (AID 1671451; call rule not given here;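 also: cells exposed for 96 hours before readout; 0% = vehicle DMSO and 100% = killing by high DMSO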); details: ICB984 medulloblastoma cells, drug combinations, stronger effect = higher value
# [7] = growth inhibition, single agents and combos, LFS_MB_1R, cell-based, cisplatin or BGB combos, synergistic combos for chromothripsis tumors (AID 1671452; in the data active = inhibition above about 80%;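 also: cells exposed for 96 hours before readout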); details: LFS_MB_1R medulloblastoma cells, stronger effect = higher value
# [8] = growth inhibition, single agents and combos, HTB85, cell-based, BGB or cisplatin IC20 combos, synergistic combos for chromothripsis tumors (AID 1671453; in the data active = inhibition above about 80%;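 also: cells exposed for 96 hours before readout; 0% = vehicle DMSO and 100% = high DMSO killing control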); details: HTB85 osteosarcoma cells, drug combinations, stronger effect = higher value
# [9] = growth inhibition, single agents and combos, CRL2098, cell-based, BGB or cisplatin IC20 combos, synergistic combos for chromothripsis tumors (AID 1671454; in the data active = inhibition above about 80%;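 also: cells exposed for 96 h before readout; 0% = vehicle DMSO and 100% = killing by high DMSO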); details: CRL2098 osteosarcoma cells, drug combinations, stronger effect = higher value
# [10] = growth inhibition, single agents and combos, HD-MB03, cell-based, BGB or cisplatin IC20 combos, synergistic combos for chromothripsis tumors (AID 1671455; in the data active = inhibition above about 83%;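 also: 0% = vehicle DMSO and 100% = high DMSO as cytotoxic control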); details: HD-MB03 medulloblastoma cells, stronger effect = higher value
# [11] = growth inhibition, single agents and combos, UWB1.289, cell-based, BGB or cisplatin combos, synergistic combos for chromothripsis tumors (AID 1671456; in the data active = inhibition above about 80%;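 also: cells exposed to compound for four days; 0% = vehicle DMSO and 100% = killing by high DMSO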); details: UWB1.289 ovarian carcinoma cells, stronger effect = higher value
# [12] = growth inhibition, single agents and combos, LFS_MB_2R, cell-based, cisplatin combos, synergistic combos for chromothripsis tumors (AID 1671457; in the data active = inhibition above about 80%;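 also: cells exposed to compound for four days before readout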); details: LFS_MB_2R medulloblastoma cells, stronger effect = higher value
# [13] = growth inhibition, MDA-MB-436, cell-based, BGB or cisplatin combos, synergistic combos for chromothripsis tumors (AID 1671458; call rule not given here;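 also: cells exposed for 96 hours; 0% = vehicle DMSO and 100% = killing by high DMSO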); details: MDA-MB-436 breast carcinoma growth inhibition, drug combinations, stronger effect = higher value
# [14] = UWB1.289_BRCA1 ovarian cancer growth, cell-based, BGB or cisplatin combinations (AID 1671459; in the data active = inhibition above about 80%); details: UWB1.289 BRCA1 ovarian carcinoma, drug combinations, stronger effect = higher value
# [15] = BT084 cell growth, single and combined drugs, ICGC_MB145, cisplatin and BGB IC40 combos (AID 1671461; in the data active = inhibition above about 80%;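 also: cells exposed to drugs for 96 hours; 0% = vehicle DMSO and 100% = high DMSO full killing control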); details: BT084 medulloblastoma cells, drug combinations, stronger effect = higher value
# [16] = RCMB18 cell growth, single agent and combined, cisplatin and BGB IC40 combos (AID 1671462; in the data active = inhibition above about 80%;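 also: cells exposed to compound for four days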); details: RCMB18 medulloblastoma cells, stronger effect = higher value
# [17] = CRL1545 cell growth, single agent and combined, cisplatin and BGB IC20 combos (AID 1671464; in the data active = inhibition above about 80%;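 also: cells exposed to compound for 96 hours before readout; 0% = vehicle DMSO and 100% = high DMSO killing control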); details: CRL1545 osteosarcoma cells, stronger effect = higher value
# [18] = growth inhibition of DIPG cells – cell-based, MIPE5.0 library, qHTS (AID 1347068; cut-off not given, nearly all actives have IC50 up to about 30 µM); details: SU-DIPG-XXV viability
# [19] = drug combination growth inhibition, ovarian cancer – cell-based, oncology-focused library, rucaparib conditional, profiling panel (AID 1508598); details: patient-derived ovarian cancer cells, CellTiter-Glo viability, 144 h, stronger effect = lower value
# [20] = measured here: combination with BGB IC40, at 0.05 µM
# [21] = measured here: with BGB IC20 combination, at 0.5 µM
# [22] = measured here: with cisplatin IC20 combination, at 0.5 µM
# [23] = measured here: combination with cisplatin, at 0.5 µM
# [24] = measured here: combination with cisplatin, at 5 µM
smiles,measurement,setting,value
COC(=O)Nc1nc2ccc(C(=O)c3ccc(F)cc3)cc2[nH]1,AC50,[1],417 nM (active)
same,AC50,[2],332 nM (active)
same,AC50,[3],417 nM (active)
NC(=O)c1ncn(C2OC(CO)C(O)C2O)n1 (configuration not stated),inhibition,"[4]; at 0.5 µM, stronger effect = higher value",-16.1% (inactive)
same,inhibition,"[4]; measured here: combination with BGB IC20, at 0.005 µM",-16.5%
same,inhibition,"[4]; measured here: combination with BGB IC40, at 0.005 µM",25.4%
same,inhibition,[4]; [20],-2.38%
same,inhibition,"[4]; measured here: combination with cisplatin, at 0.5 µM, stronger effect = higher value",-6.01%
same,inhibition,"[4]; measured here: combination with cisplatin, at 5 µM, stronger effect = higher value",-20.9%
same,inhibition,"[5]; BGB combo, at 5 µM",31.2%
same,inhibition,[5]; at 0.5 µM,2.73% (inactive)
same,inhibition,"[5]; cisplatin combo, at 5 µM",-8.56%
same,inhibition,[5]; [21],6.96%
same,inhibition,[5]; [22],2.48%
same,inhibition,"[5]; single agent, at 5 µM",14%
same,inhibition,"[6]; BGB IC20 combo, at 0.005 µM",3.66%
same,inhibition,"[6]; BGB IC40 combo, at 0.005 µM",-0.335%
same,inhibition,"[6]; BGB IC40 combo, at 0.05 µM",6.2%
same,inhibition,[6]; at 0.5 µM,-10.2% (inactive)
same,inhibition,"[6]; cisplatin combo, at 0.05 µM",6.2%
same,inhibition,"[6]; cisplatin combo, at 0.5 µM",-6.29%
same,inhibition,"[6]; cisplatin combo, at 5 µM",-17.4%
same,inhibition,"[6]; measured here: 5 uM single agent, at 5 µM",-2.81%
same,inhibition,[7]; at 0.5 µM,-9.72% (inactive)
same,inhibition,[7]; [20],-31.9%
same,inhibition,[7]; [23],21.6%
same,inhibition,[7]; [24],-1.97%
same,inhibition,[8]; at 0.5 µM,4.41% (inactive)
same,inhibition,"[8]; measured here: with BGB IC20, at 0.5 µM",-12.9%
same,inhibition,"[8]; measured here: with BGB IC20, at 5 µM",10.8%
same,inhibition,"[8]; measured here: with cisplatin IC20, at 0.5 µM",14.3%
same,inhibition,"[8]; measured here: with cisplatin IC20, at 5 µM",0.254%
same,inhibition,"[8]; single agent, at 5 µM",2.26%
same,inhibition,[9]; at 0.5 µM,-9.01% (inactive)
same,inhibition,"[9]; measured here: combination with BGB at IC20, at 0.5 µM",-25.7%
same,inhibition,"[9]; measured here: combination with cisplatin at IC20, at 0.5 µM",-6.71%
same,inhibition,[10]; at 0.5 µM,-4.13% (inactive)
same,inhibition,"[10]; measured here: combo with BGB at IC20, at 0.5 µM",-1.27%
same,inhibition,"[10]; measured here: combo with cisplatin at IC20, at 0.5 µM",-10.7%
same,inhibition,[11]; at 0.5 µM,3.07% (inactive)
same,inhibition,"[11]; measured here: inhibition with BGB combination, at 0.05 µM",9.47%
same,inhibition,"[11]; measured here: inhibition with cisplatin combination, at 0.05 µM",-5.32%
same,inhibition,[12]; at 0.5 µM,1.38% (inactive)
same,inhibition,[12]; [23],-4.76%
same,inhibition,[12]; [24],3.14%
same,inhibition,[13]; at 0.5 µM,-5.54% (inactive)
same,inhibition,"[13]; measured here: BGB combination, at 0.5 µM",2.04%
same,inhibition,"[13]; measured here: BGB combination, at 5 µM",-7.02%
same,inhibition,"[13]; measured here: cisplatin combination, at 0.5 µM",-11.9%
same,inhibition,"[13]; measured here: cisplatin combination, at 5 µM",6.23%
same,inhibition,"[14]; BGB combination, concentration series, at 5 µM",5.54%
same,inhibition,[14]; at 0.5 µM,1.33% (inactive)
same,inhibition,"[14]; cisplatin combination, concentration series, at 5 µM",1.04%
same,inhibition,[15]; at 0.5 µM,6.99% (inactive)
same,inhibition,"[15]; cisplatin combination, at 0.5 µM",12.1%
same,inhibition,"[15]; cisplatin combination, at 5 µM",-28.4%
same,inhibition,"[15]; measured here: BGB IC40 combination 0.05 uM, at 0.05 µM",25.7%
same,inhibition,"[15]; single agent, at 5 µM",8.51%
same,inhibition,[16]; at 0.5 µM,9.1% (inactive)
same,inhibition,"[16]; cisplatin combo, at 5 µM",13.6%
same,inhibition,"[16]; measured here: BGB IC40 combination, at 0.05 µM",7.76%
same,inhibition,[16]; [23],29.4%
same,inhibition,"[16]; single agent, at 5 µM",-9.79%
same,inhibition,[17]; at 0.5 µM,-15.9% (inactive)
same,inhibition,[17]; [21],-14.4%
same,inhibition,[17]; [22],-16.7%
same,inhibition,"[17]; single agent, at 0.05 µM",17.7%
same,inhibition,"[17]; single agent, at 5 µM",-14.1%
CC(C)c1ccc2c(c1)c(SC(C)(C)C)c(CC(C)(C)C(=O)O)n2Cc1ccc(Cl)cc1,AC50,[1],18600 nM (active)
same,AC50,[2],18600 nM (active)
same,AC50,[3],26300 nM (active)
same,outcome,[18],inactive
Nc1nc(Cl)nc2c1ncn2[C@H]1C[C@H](O)[C@@H](CO)O1,AC50,[1],833 nM (active)
same,outcome,[3],inactive
same,outcome,[18],inactive
same,viability,"[19]; at 0.000305 µM, OCI-C5x cells, with rucaparib 10 µM, 100% = cells with rucaparib alone",104% (inactive)
same,viability,"[19]; at 0.000305 µM, OCI-C5x cells, without rucaparib",113% (inactive)
same,viability,"[19]; at 0.000305 µM, OCI-P5x cells, with rucaparib 20 µM, 100% = cells with rucaparib alone",106% (inactive)
same,viability,"[19]; at 0.000305 µM, OCI-P5x cells, without rucaparib",108% (inactive)
same,viability,"[19]; at 0.00122 µM, OCI-C5x cells, with rucaparib 10 µM, 100% = cells with rucaparib alone",101% (inactive)
same,viability,"[19]; at 0.00122 µM, OCI-C5x cells, without rucaparib",115% (inactive)
same,viability,"[19]; at 0.00122 µM, OCI-P5x cells, with rucaparib 20 µM, 100% = cells with rucaparib alone",108% (inactive)
same,viability,"[19]; at 0.00122 µM, OCI-P5x cells, without rucaparib",110% (inactive)
same,viability,"[19]; at 0.00488 µM, OCI-C5x cells, with rucaparib 10 µM, 100% = cells with rucaparib alone",96% (active)
same,viability,"[19]; at 0.00488 µM, OCI-C5x cells, without rucaparib",113% (inactive)
same,viability,"[19]; at 0.00488 µM, OCI-P5x cells, with rucaparib 20 µM, 100% = cells with rucaparib alone",106% (inactive)
same,viability,"[19]; at 0.00488 µM, OCI-P5x cells, without rucaparib",106% (inactive)
same,viability,"[19]; at 0.0195 µM, OCI-C5x cells, with rucaparib 10 µM, 100% = cells with rucaparib alone",111% (inactive)
same,viability,"[19]; at 0.0195 µM, OCI-C5x cells, without rucaparib",111% (inactive)
same,viability,"[19]; at 0.0195 µM, OCI-P5x cells, with rucaparib 20 µM, 100% = cells with rucaparib alone",108% (inactive)
same,viability,"[19]; at 0.0195 µM, OCI-P5x cells, without rucaparib",91.4% (active)
same,viability,"[19]; at 0.0781 µM, OCI-C5x cells, with rucaparib 10 µM, 100% = cells with rucaparib alone",105% (inactive)
same,viability,"[19]; at 0.0781 µM, OCI-C5x cells, without rucaparib",109% (inactive)
same,viability,"[19]; at 0.0781 µM, OCI-P5x cells, with rucaparib 20 µM, 100% = cells with rucaparib alone",107% (inactive)
same,viability,"[19]; at 0.0781 µM, OCI-P5x cells, without rucaparib",76.7% (active)
same,viability,"[19]; at 0.313 µM, OCI-C5x cells, with rucaparib 10 µM, 100% = cells with rucaparib alone",112% (inactive)
same,viability,"[19]; at 0.313 µM, OCI-C5x cells, without rucaparib",95.6% (active)
same,viability,"[19]; at 0.313 µM, OCI-P5x cells, with rucaparib 20 µM, 100% = cells with rucaparib alone",88.9% (active)
same,viability,"[19]; at 0.313 µM, OCI-P5x cells, without rucaparib",50.8% (active)
same,viability,"[19]; at 1.25 µM, OCI-C5x cells, with rucaparib 10 µM, 100% = cells with rucaparib alone",95.8% (active)
same,viability,"[19]; at 1.25 µM, OCI-C5x cells, without rucaparib",94.4% (active)
same,viability,"[19]; at 1.25 µM, OCI-P5x cells, with rucaparib 20 µM, 100% = cells with rucaparib alone",50.8% (active)
same,viability,"[19]; at 1.25 µM, OCI-P5x cells, without rucaparib",37% (active)
same,viability,"[19]; at 5 µM, OCI-C5x cells, with rucaparib 10 µM, 100% = cells with rucaparib alone",72.5% (active)
same,viability,"[19]; at 5 µM, OCI-C5x cells, without rucaparib",54.1% (active)
same,viability,"[19]; at 5 µM, OCI-P5x cells, with rucaparib 20 µM, 100% = cells with rucaparib alone",35.7% (active)
same,viability,"[19]; at 5 µM, OCI-P5x cells, without rucaparib",18.1% (active)
